Bioassay records (PubChem BioAssay)
In the library only some 7.9% were active in any assay of this set; here they are far more common.
KB-V1 MDR tox = qHTS assay for MDR1-selective chemotherapeutics: Primary screen using the drug-selected MDR subline cells KB-V1; KB-V1 MDR cells viability, CellTiter-Glo, 72 h; AID 1347076, 2019; 400,000 compounds, 3.4% hits; Potency, µM (top dose mostly 46.1 µM), actives largely listed as cytotoxic; also: % is scaled to controls: 0 for no effect and ±100 for the full control effect; nearly all actives have a fitted effect of over 60% in size
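Readout: CellTiter-Glo luminescence, 10 min after addition. Cells: KB-V1 MDR subline, 72 h at 37 degrees C with compound. Analysis: corrected, normalized data fitted to concentration-effect curves.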
MCF10A rerep = A quantitative high throughput screen for small molecules that induce DNA re-replication in MCF 10a normal breast cells | Potency, µM (series often up to 46.1 µM), for inactives: at the top dose activity, positive = re-replication, most hits filed as activators | 350,000 compounds, 2.9% hits | MCF 10A DNA re-replication, Hoechst nuclear intensity, 48 h; also: % of control where 0% means no effect; nearly all actives have a fitted effect of over 50% in size
HT1080 IDH1KD tx = qHTS for induction of synthetic lethality in tumor cells producing 2HG: qHTS for the HT-1080-IDH1KD cell line | Potency, µM (highest dose often 46.1 µM), for the others: at the top dose activity, negative = toxicity, hits mostly cytotoxic | HT-1080 IDH1 knockdown viability, ATP luminescence, 48 h | 360,000 compounds, 2% hits;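 also: 0% = DMSO wells and -100% = cell-free medium wells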
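After a 2 h attachment period, IDH1KD HT-1080 cells took pin-transferred compound for 48 h at 37 °C; ATP-based luminescence after 10 min room-temperature reagent incubation reported viability.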
SW480 rereplic = A quantitative high throughput screen for small molecules that induce DNA re-replication in SW480 colon adenocarcinoma cells | SW480 DNA re-replication, Hoechst DNA content imaging, 48 h | Potency, µM (top dose mostly 46.1 µM), without a hit: top-dose re-replication activation, actives largely listed as activators | 340,000 compounds, 1.8% hits; also: % of control where 0% means no effect; nearly all actives have a fitted effect of over 55% in size
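Quantitative HTS format with DMSO vehicle controls; 48 hr drug incubation at 37 C, then 40 min Hoechst staining and scanning imager measurement at 405 nm excitation.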
HT1080-NT tox = qHTS for induction of synthetic lethality in tumor cells producing 2HG: qHTS for the HT-1080-NT fibrosarcoma cell line; 360,000 compounds, 1.6% hits; HT-1080-NT fibrosarcoma viability, CellTiter-Glo ATP luminescence, 48 h; Potency, µM (series often up to 46.1 µM), without a hit: top-dose activity, negative = less viability, hits mostly cytotoxic;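 also: NT is the 2HG producing partner of a matched IDH1 knockdown line; 0% = DMSO-treated cells and -100% = media-only wells without cells; nearly all actives have a fitted effect of over 55% in size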
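Viability by CellTiter-Glo luminescence after 48 h compound exposure at 37C of HT-1080-NT cells (750/well, RPMI, 5% FBS). % activity scaled between DMSO wells and medium-only wells, then curve-fitted and categorized by curve class.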
KB-3-1 tox = qHTS assay for MDR1-selective chemotherapeutics: Primary screen using the parental adenocarcinoma cell KB-3-1. 400,000 compounds, 1.4% hits. Potency, µM (series often up to 46.1 µM), usual class: cytotoxic. AID 1347075, 2019. KB-3-1 viability, CellTiter-Glo ATP luminescence, 72 h; also: % is scaled to controls: 0 for no effect and ±100 for the full control effect; nearly all actives have a fitted effect of over 60% in size
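Screening of KB-3-1 cells (DMEM, 10% FBS, phenol-red free) ran from lowest to highest compound concentration; after 72 h at 37 °C viability was read luminescently and curves fitted.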
* marks the source's active call; other numbers are inactive results; i = inactive; ? = inconclusive; . = no result given; ! = not active in a repeat. Calls follow the shape of the dose curve; as a rule, active = well fitted curve in the direction sought with a large enough effect; inconclusive = small, poorly fitted or top-dose-only effect, or another doubt; inactive = no such curve, though single readings can be large; an effect the other way counts as inactive or inconclusive. Potency is read from the fitted curve at half-maximal effect.

SMILES | KB-V1 MDR tox | MCF10A rerep | HT1080 IDH1KD tx | SW480 rereplic | HT1080-NT tox | KB-3-1 tox
CCCOc1ccc2oc(=O)c3c(c2c1)CCCN3C(=O)CN1CCCC(C(=O)OCC)C1 (stereo not given) | 12µM* | 10% | -7% | 3% | -4% | i
COc1cc2ccnc(Cc3cccc(OC)c3OC)c2cc1OC | 2.1µM* | ? | -29% | 4% | -14% | 7.3µM*
CCC(O)(c1ccc(OC)cc1)C(CN1CCOCC1)c1ccccc1 (stereo not given) | i | ? | -2% | -61% | 4% | i
COc1cc(C(=O)Nc2nc(-c3ccc(F)cc3)cs2)ccc1OCC(=O)N1CCOCC1 | i | 23µM* | -3% | 1% | -19% | i
Cc1ccc2cc(C3C(C#N)=C(N)Oc4c3ccc3cccnc43)c(=O)[nH]c2c1 (stereo not given) | i | ? | ? | ? | 11µM* | i
O=C(CCS(=O)(=O)c1cc(Br)cc2c1N(C(=O)C1CC1)CC2)NCc1ccccc1Cl | i | . | . | . | . | i
COc1cc(OC)c(NC(=O)CCS(=O)(=O)c2ccc3c(c2)oc(=O)n3C)cc1Cl | i | . | . | . | . | ?
CN(C)c1ccc(C=O)cc1Cl | i | . | . | . | . | i
CCCNC(=O)c1ccc2c(c1)N=C(CCC)c1ccccc1S2 | i | . | . | . | . | 0.73µM*
O=C(NC1CCCCCC1)C1c2ccccc2C(=O)N1Cc1ccccc1Cl (stereo not given) | i | . | . | . | . | i
Cc1ccc([N+](=O)[O-])cc1NC(=S)NC(=O)C(C)(C)C | i | -8% | 10% | 4% | ? | i
CCc1ccc(-c2nc(CN3CCC(C(=O)N4CCN(c5ccccc5)CC4)CC3)c(C)o2)cc1 | 8.2µM* | ? | -16% | ? | -13% | i
CCCN(C(=O)c1coc(=O)c2ccccc12)c1ccccc1C | i | . | . | . | . | i
CN1CCN(C(=S)Nc2cccc(Cl)c2)CC1 | 13µM* | 17% | 13% | 6% | 9% | i
CCN(CC)CCNC(=O)Cn1nc(Cc2ccncc2)c2ccccc2c1=O | ? | -3% | 4% | -22% | 8% | i
Cc1cnc(-c2nc3ccccc3n2C(C)C(=O)Nc2c(C)cccc2C)cn1 (stereo not given) | ? | . | 13% | . | 17% | i
CCCn1c(N)c(C(=O)CSc2ncc(C(F)(F)F)cc2Cl)c(=O)[nH]c1=O | ? | 16µM* | -1% | 22% | -16% | i
Cc1ccc(C(=O)Nc2nnc(CC(=O)N/N=C/c3ccncc3)s2)cc1 | i | 0% | 2% | 21µM* | 6% | i
C=C1C(=O)OC2C1C(OC(=O)C(C)=CC)CC(=C)C1C(O)C3OC3(C)C21O (stereo not given) | i | 13µM* | 15µM* | 21µM* | -1% | i
O=C1CC(c2nc(-c3ccc(Cl)cc3)no2)CN1c1ccc2c(c1)OCCO2 (stereo not given) | i | . | . | . | . | i
Clc1ccc(-c2nc(N3CCCCC3)nc3ccccc23)cc1 | i | 7.9µM* | -1% | 13µM* | -21% | i
COc1ccc(OC)c(NC(=O)CNC(c2ccccc2)c2ccccc2)c1 | i | -5% | 7% | -10% | -4% | i
O=C(CCn1ccc2cc(S(=O)(=O)N3CCCC3)ccc21)NCc1cccc(Br)c1 | i | . | . | . | . | ?
Cc1ccc2[nH]c(=O)c3cc(C(=O)N4CCN(c5ccccc5)CC4)sc3c2c1 | ? | . | . | . | . | i
O=C(NC1CCCCCC1)c1cc(S(=O)(=O)N2CCOCC2)ccc1N1CCCCC1 | 8.2µM* | 21% | ? | 1% | ? | ?
